PubChem BioAssay (NCI)
This is part of a sample that, as a whole, favours compounds with a hit. Of some 83,000 tested, about 20% had one in any assay.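 96-well plates, one dose, 48 hours. Percent growth reported; active if below 10.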 Unmarked numbers belong to inactive results. Calls of active or inactive are those of the source.

Experiments:
Test in all cases: NCI-60 one-dose screen, 48 h (100 = growth as untreated, 0 = no growth, -100 = all killed)
Conditions in all cases: 10 µM unless noted
MOLT-4 leukemia = test system: MOLT-4 leukemia
SR leukemia = test system: SR leukemia
RPMI-8226 leukemia = test system: RPMI-8226 leukemia
OVCAR-8 ovarian = test system: OVCAR-8 ovarian
OVCAR-5 ovarian = test system: OVCAR-5 ovarian
OVCAR-4 ovarian = test system: OVCAR-4 ovarian
SK-OV-3 ovarian = test system: SK-OV-3 ovarian
IGROV1 ovarian = test system: IGROV1 ovarian
OVCAR-3 ovarian = test system: OVCAR-3 ovarian
HS 578T breast = test system: HS 578T breast
NCI/ADR-RES ovarian = test system: NCI/ADR-RES ovarian
T-47D breast = test system: T-47D breast
BT-549 breast = test system: BT-549 breast
MDA-MB-435 melanoma = test system: MDA-MB-435 melanoma
SW-620 colon = test system: SW-620 colon
MCF7 breast = test system: MCF7 breast
HCT-116 colon = test system: HCT-116 colon
HCC-2998 colon = test system: HCC-2998 colon
KM12 colon = test system: KM12 colon

SMILES	growth (MOLT-4 leukemia)	growth (SR leukemia)	growth (RPMI-8226 leukemia)	growth (OVCAR-8 ovarian)	growth (OVCAR-5 ovarian)	growth (OVCAR-4 ovarian)	growth (SK-OV-3 ovarian)	growth (IGROV1 ovarian)	growth (OVCAR-3 ovarian)	growth (HS 578T breast)	growth (NCI/ADR-RES ovarian)	growth (T-47D breast)	growth (BT-549 breast)	growth (MDA-MB-435 melanoma)	growth (SW-620 colon)	growth (MCF7 breast)	growth (HCT-116 colon)	growth (HCC-2998 colon)	growth (KM12 colon)
CCCC(=O)O[C@@H]1C[C@H]2C[C@@H](O[C@@H]3O[C@@H](C)[C@@H](O)[C@@H](O)[C@H]3OC)C[C@@H](C[C@@H](C)/C=C/C=C\C[C@@H]3O[C@@H](C[C@@H]3C)[C@@H](O)C[C@H]3C[C@@]1(O)C(=O)O3)O2	37.5%	85.9%	27.3%	41.1%	74.5%	25.4%	52.4%	70.1%	59.8%	96.7%	67.6%	17.4%	46.9%	59.1%	87.4%	25.7%	56.3%	59.4%	65.3%
CC(=O)O[C@@H]1CC[C@]2(C)[C@H]3CC[C@]4(C)C(=O)CC[C@H]4[C@@H]3C[C@@H]3SC(N)=N[C@@]32C1	45.6%	31.7%	48.4%	76.8%	98.7%	84%	79.1%	67.3%	36.2%	54.5%	44%	65.8%	45.2%	2.34% (active)	44.1%	32.6%	32.7%	82.1%	33.1%
COc1ccc(N(CC(=O)NCCC[Te]c2ccccc2)C(=O)CNC(=O)OC(C)(C)C)cc1	12.1%	12.7%	13%	9.87% (active)	22%	118%	-7.96% (active)	4.89% (active)	103%	11.7%	1.78% (active)	109%	-47.8% (active)	59.4%	53.1%	8.66% (active)	-3.11% (active)	43.3%	19.3%
CCOC(=O)[C@@H](C)C[C@H](Cc1ccccc1)NC(=O)c1csc([C@@H](C[C@H](C(C)C)N(C)C(=O)[C@@H](NC(=O)[C@H]2CCCCN2C)C(C)(C)C)OC(C)=O)n1	7.61% (active)	3.63% (active)	11.9%	6.71% (active)	32.3%	42.7%	13.2%	18.1%	-6.79% (active)	6.42% (active)	6.69% (active)	62.7%	-27.2% (active)	-66.4% (active)	26.2%	13.8%	2.35% (active)	-2.49% (active)	3.85% (active)
CC(C)OC(=O)[C@H](C)NP(=O)(Oc1ccccc1)C1CCCN(O)C1=O (some centres not stated)	93.7%	89.6%	101%	106%	91.7%	107%	122%	90.6%	99.4%	92%	98.4%	94.5%	95%	96.1%	93.1%	94.5%	89.6%	97.2%	94.5%
O=Cc1cn(Cc2ccc(Cl)cc2)c2ccccc12	90.1%	80.9%	77.1%	90.1%	-36.7% (active)	57.5%	31.1%	6.46% (active)	63.8%	83.9%	90.6%	24.4%	92.7%	104%	68.1%	55.5%	63.2%	98%	109%
Cc1ccc(N2COOC3(OOC2)C2CC4CC(C2)CC3C4)cc1	79.3%	46.4%	102%	99%	101%	101%	101%	45.2%	102%	109%	95.6%	82.7%	95.7%	93.2%	108%	77.6%	89%	107%	90.6%
CC[C@@H]1[C@@H](C)O[C@@](O)([C@@H](C)[C@H](O)[C@H](C)[C@H]2OC(=O)/C=C/C=C/[C@H](C)[C@@H]([C@@H](C)[C@@H](O)[C@H](C)[C@@]3(O)C[C@@H](O[C@H]4C[C@@H](O)[C@H](O)C(C)O4)[C@H](CC)[C@@H](C)O3)OC(=O)/C=C/C=C/[C@@H]2C)C[C@H]1O[C@@H]1C[C@@H](O)[C@H](O)C(C)O1 (some centres not stated)	-72.6% (active)	-49.1% (active)	-65.2% (active)	-75.9% (active)	-88.7% (active)	-95.6% (active)	-96.5% (active)	-71.4% (active)	-98% (active)	-51.5% (active)	-64.3% (active)	-63% (active)	-90.5% (active)	-97% (active)	-85.3% (active)	-69.2% (active)	-81.2% (active)	-74.7% (active)	-94.7% (active)
